{"source": "ChEMBL document CHEMBL3988442", "about": "“University of Dundee, Small-Polar-MMV Screening Library” (2021)", "note": "Hit rate of the full screen: of about 48,000 compounds, about 13,000 (27%) showed an effect of 50% or more. Some of the results follow.", "data": [{"system": "Wolbachia pipientis", "assay": "Anti-Wolbachia Cell-Based Screen", "type": "functional", "parameters": "scale not given: in the data most compounds retested in dose-response had high values", "details": "5 µM", "units": {"Percent Effect": "%"}, "values": [{"molecule": "NC(=O)NC(=O)CCN1CCC(C(=O)c2cc(F)ccc2F)CC1", "Percent Effect": -46.12}, {"molecule": "O=C(C1CCOCC1)N1CCCC1c1cncc(CN2CCCC2)n1", "note": "(centres undefined)", "Percent Effect": 74.28}, {"molecule": "CN1CC2(CNCCN(C(=O)Nc3ccccc3)C2)CC1=O.O=C(O)C(F)(F)F", "note": "(centres undefined)", "Percent Effect": -22.36}, {"molecule": "CN(C)CCCN1CC2(CCN(C(=O)C3(C)CCCCO3)CC2)OC1=O", "note": "(centres undefined)", "Percent Effect": 3.267}, {"molecule": "CN(C)c1cc(C2CCCN2C(=O)c2noc3c2CCCC3)ccn1", "note": "(centres undefined)", "Percent Effect": 74.42}, {"molecule": "NS(=O)(=O)c1cnc(NCC2(c3ccccc3)CCC2)s1", "Percent Effect": -8.019}, {"molecule": "COCC1c2c(cnn2C)CCN1C(=O)c1ccc2c(c1)OCO2", "note": "(centres undefined)", "Percent Effect": 20.59}, {"molecule": "Cc1nc(NC2CCOCC2)cc(C2CCN2S(C)(=O)=O)n1", "note": "(centres undefined)", "Percent Effect": 120.8}, {"molecule": "CC(C)(C)c1noc(CCCC(=O)N2CCNC(=O)CC2)n1", "Percent Effect": -18.62}, {"molecule": "CC(=O)N1CCCN(C(=O)NC(C)c2ccc(C)o2)CC1", "note": "(centres undefined)", "Percent Effect": -7.479}, {"molecule": "COCCOCC(=O)NC(C#N)c1cc(Cl)cc(Cl)c1", "note": "(centres undefined)", "Percent Effect": -3.504}, {"molecule": "COC(=O)c1ccc2ccn(CC3COCCO3)c(=O)c2c1", "note": "(centres undefined)", "Percent Effect": -29.12}, {"molecule": "CNC(=O)C1Cc2ccccc2CN1CCCc1ccccc1", "note": "(centres undefined)", "Percent Effect": -8.054}, {"molecule": "COC(=O)C(C)N(Cc1cc(=O)n(C)c(=O)n1C)C1CC1", "note": "(centres undefined)", "Percent Effect": 5.049}, {"molecule": "N#Cc1cccc(CN(CC(=O)N2CCCC2)CC2CCCO2)c1", "note": "(centres undefined)", "Percent Effect": 11.29}, {"molecule": "COc1cc(F)ccc1-c1cc(N)ccn1", "Percent Effect": -8.193}, {"molecule": "O=C(c1cccnc1OCC(F)(F)F)N1CCCn2ncnc21", "Percent Effect": -8.478}, {"molecule": "Cc1ccccc1CN1CCN(C(C)c2nc(C3CC3)no2)CC1", "note": "(centres undefined)", "Percent Effect": 114.1}, {"molecule": "CCNC(c1ccc(CC)cc1)c1cccnc1", "note": "(centres undefined)", "Percent Effect": 93.88}, {"molecule": "CCc1nc(C)c(-c2nccn2CC2CC(=O)N(CC)C2)[nH]1", "note": "(centres undefined)", "Percent Effect": -26.8}, {"molecule": "CC1CCN(CCNC(=O)c2ccccc2N2CCOCC2)CC1", "Percent Effect": -0.8532}, {"molecule": "CNC(=O)NC(=O)C(NCc1ccccc1)c1ccccc1", "note": "(centres undefined)", "Percent Effect": 7.195}, {"molecule": "CC(C)c1nn(C)c(N(C)C)c1CNCc1cscn1.Cl", "Percent Effect": -8.215}, {"molecule": "CCN1CCc2c(sc3c2C(=O)NC(/C=C\\c2ccccc2)N3)C1", "note": "(centres undefined)", "Percent Effect": 141.7}, {"molecule": "COc1ccc(-n2ccc(C(=O)NCCN3CCC(C)CC3)n2)cc1", "Percent Effect": 99.65}, {"molecule": "Cc1nnsc1CN1C[C@@H]2CC[C@H](C1)N(Cc1ccccc1)C2", "Percent Effect": -5.089}, {"molecule": "COCCN1CC[C@H]2CN(c3cc(OC)ncn3)C[C@@H]2C1=O.O=C(O)C(F)(F)F", "Percent Effect": -11.01}, {"molecule": "CCC(NCc1ccccn1)c1ccccc1OCC(=O)NC", "note": "(centres undefined)", "Percent Effect": 13.68}, {"molecule": "COc1ccc(NC(=O)C2CCCO2)cc1OCc1cccnc1", "note": "(centres undefined)", "Percent Effect": 5.381}]}]}
